From PubChem BioAssay AID1159580 (chemical genetic matrix, 2015)
Values joined by “and” are separate entries in the source; they are usually repeats but may differ in a detail not shown here. Identical values can stand only once. The whole screen tested about 5,500 compounds, of which about 2,000 (36%) were called active. Not shown: some 18% with an inconclusive outcome. Cut-off read from the data, not from the text of the source: active = normalized growth mostly below about 0.91 (no sharp cut-off); inconclusive = no clear call, values can overlap the other calls; inactive = mostly above about 0.92. Some of the results follow.

Experiment: chemical genetic growth profiling, strain panel (AID 1159580);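 note: tested at 20 µM; growth read once vehicle control cultures reached saturation at 30 °C; 1 = growth at the plate median or of vehicle wells; lower values mean less growth of the strain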
Settings: S. cerevisiae deletion strains, growth OD

Measured: normalized growth

CNCc1ccccc1
inactive: locus YAL013W, strain DEP1, stronger effect = lower value 0.994 | locus YAL021C, strain ccr4, stronger effect = lower value 1.01 | locus YAL026C, strain drs2, stronger effect = lower value 1.02 | locus YAL030W, strain snc1, stronger effect = lower value 1.02 | locus YBL061C, strain skt5, stronger effect = lower value 1.03 | locus YBR009C, strain hhf1, stronger effect = lower value 1.02 | locus YBR021W, strain FUR4, stronger effect = lower value 1.03 | locus YBR023C, strain chs3, stronger effect = lower value 1.03 | locus YBR171W, strain sec66, stronger effect = lower value 1.03 | locus YBR229C, strain ROT2, stronger effect = lower value 0.965 | locus YBR231C, strain swc5, stronger effect = lower value 1.01 | locus YBR279W, strain paf1, stronger effect = lower value 1.02 | locus YCL011C, strain gbp2, stronger effect = lower value 1.02 | locus YCL016C, strain dcc1, stronger effect = lower value 1.02 | locus YCL029C, strain bik1, stronger effect = lower value 0.984 | locus YCL061C, strain MRC1, stronger effect = lower value 1.01 | locus YCL069W, strain vba3, stronger effect = lower value 1.02 | locus YCR088W, strain abp1, stronger effect = lower value 1.03 | locus YDL005C, strain med2, stronger effect = lower value 1.02 | locus YDL035C, strain GPR1, stronger effect = lower value 1 | locus YDL040C, strain nat1, stronger effect = lower value 1 | locus YDL074C, strain BRE1, stronger effect = lower value 1.05 | locus YDL101C, strain DUN1, stronger effect = lower value 0.982 | locus YDL134C, strain PPH21, stronger effect = lower value 0.992 | locus YDL185W, strain tfp1, stronger effect = lower value 0.987 | locus YDL192W, strain arf1, stronger effect = lower value 0.997 | locus YDR001C, strain nth1, stronger effect = lower value 1.02 | locus YDR069C, strain doa4, stronger effect = lower value 1.01 | locus YDR101C, strain arx1, stronger effect = lower value 1.05 | locus YDR137W, strain rgp1, stronger effect = lower value 1.04 | locus YDR159W, strain sac3, stronger effect = lower value 1.05 | locus YDR162C, strain NBP2, stronger effect = lower value 0.957 | locus YDR195W, strain ref2 0.999 | locus YDR297W, strain sur2, stronger effect = lower value 1.02 | locus YDR318W, strain mcm21, stronger effect = lower value 0.965 | locus YDR334W, strain swr1, stronger effect = lower value 1.03 | locus YDR335W, strain msn5, stronger effect = lower value 1.02 | locus YDR388W, stronger effect = lower value 1.01 | locus YDR392W, strain spt3, stronger effect = lower value 1.01 | locus YDR502C, strain sam2, stronger effect = lower value 1 | locus YEL003W, strain gim4, stronger effect = lower value 1.02 | locus YEL037C, strain rad23, stronger effect = lower value 1.02 | locus YEL061C, strain CIN8 (second series), stronger effect = lower value 1.03 | locus YEL061C, strain CIN8, stronger effect = lower value 0.996 | locus YER015W, strain faa2, stronger effect = lower value 1.01 | locus YER016W, strain bim1, stronger effect = lower value 1.02 | locus YER110C, stronger effect = lower value 0.99 | locus YER111C, strain swi4, stronger effect = lower value 1.02 | locus YER155C, strain BEM2 (second series), stronger effect = lower value 1.02 | locus YER155C, strain BEM2, stronger effect = lower value 0.987 | locus YER167W, strain BCK2, stronger effect = lower value 0.988 | locus YFR010W, strain ubp6, stronger effect = lower value 1.04 | locus YGL078C, strain dbp3, stronger effect = lower value 0.999 | locus YGL086W, strain mad1, stronger effect = lower value 1.06 | locus YGL167C, strain pmr1, stronger effect = lower value 1.03 | locus YGL173C, strain kem1, stronger effect = lower value 1.03 | locus YGL227W, strain vid30, stronger effect = lower value 1.03 | locus YGL240W, strain doc1, stronger effect = lower value 1.01 | locus YGL248W, strain PDE1, stronger effect = lower value 0.984 | locus YGL253W, strain hxk2, stronger effect = lower value 1.03 | locus YGR078C, strain PAC10, stronger effect = lower value 0.981 | locus YGR135W, strain pre9, stronger effect = lower value 0.972 | locus YGR229C, strain SMI1, stronger effect = lower value 0.986 | locus YGR252W, strain gcn5, stronger effect = lower value 0.908 | locus YHR013C, strain ard1, stronger effect = lower value 1.03 | locus YHR027C, strain rpn1, stronger effect = lower value 1.04 | locus YHR030C, strain SLT2, stronger effect = lower value 1.01 and 0.986 | locus YHR079C, strain IRE1 (second series), stronger effect = lower value 0.989 | locus YHR079C, strain IRE1, stronger effect = lower value 0.975 | locus YHR094C, strain hxt1, stronger effect = lower value 0.978 | locus YHR129C, strain ARP1, stronger effect = lower value 1 | locus YHR142W, strain chs7, stronger effect = lower value 1.05 | locus YHR200W, strain rpn10, stronger effect = lower value 0.999 | locus YIL066C, strain RNR3, stronger effect = lower value 0.992 | locus YIL073C, strain SPO22, stronger effect = lower value 1.01 | locus YIL125W, strain kgd1, stronger effect = lower value 1 | locus YIR030C, strain dcg1, stronger effect = lower value 0.99 | locus YJL092W, strain hpr5, stronger effect = lower value 1.02 | locus YJL095W, strain BCK1 (second series), stronger effect = lower value 1.02 | locus YJL095W, strain BCK1, stronger effect = lower value 0.95 and 0.974 | locus YJL115W, strain asf1, stronger effect = lower value 1.03 | locus YJL129C, strain trk1, stronger effect = lower value 1.05 | locus YJL134W, strain LCB3, stronger effect = lower value 0.996 | locus YJL154C, strain vps35, stronger effect = lower value 1.03 | locus YJL164C, strain tpk1, stronger effect = lower value 1.01 | locus YJL166W, strain qcr8, stronger effect = lower value 1.02 | locus YJL168C, strain set2, stronger effect = lower value 0.991 | locus YJL187C, strain SWE1 (second series), stronger effect = lower value 0.977 | locus YJL187C, strain SWE1, stronger effect = lower value 1.03 | locus YJR043C, strain POL32, stronger effect = lower value 1
